The list is not random: actives were taken first. Their share in the collection is about 2.3%.
TsaE inh = qHTS Assay for Inhibitors of YjeE | AID 605, 2007 | purified YjeE enzyme, qHTS inhibition assay | 71,000 compounds, 0.05% hits | Potency, µM | tRNA threonylcarbamoyladenosine biosynthesis protein TsaE (Escherichia coli (strain …
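Purified YjeE (10 uM) with BODIPY Texas Red-labeled ADP probe (2 uM); compounds pin-transferred, 15 min at room temperature. Binding inhibition read as decreased fluorescence polarization; ADP titration as control.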
Tau fil binding = qHTS Assay for Tau Filament Binding; Microtubule-associated protein tau (Homo sapiens), P10636; recombinant tau filaments, thioflavin S fluorescence, 15 h; filaments grown with octadecylsulfate alongside compound; Potency, µM (titrated, usually from 57.1 µM); 71,000 compounds, 2% hits; AID 596, 2007;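 note: actives lower thioflavin S fluorescence by blocking filaments or displacing dye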
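Recombinant tau protein (human, 1 uM final) plus 30 uM ODS in HEPES pH 7.4 with NaCl, DTT and thioflavine S. Compound present from the start; fluorescence at 510 nm after 15 h, 37 C.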
Pol III holo inh = qHTS Assay for Inhibitors of DNA Polymerase III Holoenzyme System. 71,000 compounds, 0.25% hits. Potency, µM (titrated, usually from 57.1 µM). reconstituted DNA polymerase III holoenzyme replication, biochemical
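Reconstituted *E. coli* holoenzyme (0.35 nM Pol III, 1 nM beta, 154 nM SSB, 2 nM primase) was preincubated with compound for 15 min at RT. Synthesis on 1.4 nM ssM13Gori ran 35 min, then was stopped with PicoGreen/EDTA and read as dsDNA fluorescence.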
BRCT PPI red = qHTS Assay for Inhibitors of BRCT-Phosphoprotein Interaction (Red Fluorophore); BRCT-phosphopeptide binding, red fluorescence polarization; Potency, µM (top dose mostly 76.9 µM), most hits filed as inhibitors; 75,000 compounds, 0.03% hits; AID 892, 2007
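Rhodamine-labelled pBACH1 10-mer (100 nM) bound to BRCT domain (100 nM) at pH 7.3; compounds incubated 12 min room temperature, polarization read. Free peptide defines full inhibition; unlabelled decapeptide titrated as control.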
BRCT PPI green = qHTS Assay for Inhibitors of BRCT-Phosphoprotein Interaction (Green Fluorophore); AID 875, 2007; Breast cancer type 1 susceptibility protein (Homo sapiens), P38398; BRCA1 BRCT-phosphopeptide binding, green fluorescence polarization; Potency, µM (titrated, usually from 76.9 µM), hits mostly inhibitors; 75,000 compounds, 0.05% hits
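Fluorescence polarization: His-tagged BRCT (~35 kDa BRCA1 C-terminus, 250 nM) bound to 100 nM fluorescein-labeled phosphorylated 10-aa BACH1 peptide, pH 7.3 phosphate buffer with DTT and Tween 20. Compounds incubated 12 min at room temperature; inhibition read as lowered polarization.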
Hsp90 Hop PPI = qHTS Assay for Disrupters of an Hsp90 Co-Chaperone Interaction; Hsp90 C-terminal peptide / TPR2A (Hop) interaction, human; AlphaScreen TPR2A-His6 binding biotin-Hsp90 C-terminal peptide; Potency, µM (titrated, usually from 57 µM); 71,000 compounds, 0.44% hits; AID 595, 2007; active = well fitted curve in either direction with a large enough effect; inconclusive = small, poorly fitted or top-dose-only effect, or another doubt
A number is an active result; . = inactive; ? = inconclusive; / = no result shown; ! = repeats disagree; [ ] = another dose, or the depositor's remark. Unless noted, calls come from the whole dose curve; as a rule, active = well fitted curve in the direction sought with a large enough effect; inconclusive = small, poorly fitted or top-dose-only effect, or another doubt; inactive = no such curve, though single readings can be large; an effect the other way counts as inactive or inconclusive.

SMILES	TsaE inh	Tau fil binding	Pol III holo inh	BRCT PPI red	BRCT PPI green	Hsp90 Hop PPI
CC(=O)N1CCN(c2ccc(NCc3ccccc3)cc2)CC1	.	16µM	.	.	.	.
CO[C@H]1COC(=O)[C@H]2CCCN2C(=O)[C@@H](C)COC(=O)C/C=C\[C@@H]1C	/	/	/	.[15.4 µM]	.[15.4 µM]	/
CCCOC(=O)c1ccc(Oc2c(-c3ccc(OC)cc3O)n[nH]c2C)cc1	.	.	.	.	.	.
CCOC(=O)c1sc(NCc2ccco2)c(-c2nc3ccccc3s2)c1N	.	.	.	.	.	.
Nc1ncnc2[nH]c(=O)[nH]c12	/	/	/	.	.	/
Nc1cc(N)cc(-c2nc3ccccc3[nH]2)c1	.	6.31µM	.	.	.	?
CC(=O)Nc1ccc(N2CCN(Cc3ccccc3F)CC2)cc1	.	.	.	.	.	.
CC(=O)N1CCN(c2ccc(NCc3ccc(C)s3)cc2)CC1	.	?	.	.	.	.[2.3 µM]
CCOC(=O)C1=C(C)NC(C)=C(C(=O)OC)[C@H]1c1cccc(Cl)c1Cl	.	.	.	.	.	.
CCc1ccc2oc(-c3cc(N)ccc3O)nc2c1	.	25.1µM	.	.	.	.
CCOc1ccc2nc3cc(N=Nc4ccc(N)nc4N)ccc3c(N)c2c1	.	.[11.4 µM]	3.16µM	.[15.4 µM]	.[15.4 µM]	.[11 µM]
C=C(CO)[C@H]1Cc2c(ccc3c(=O)c4c(oc23)COc2cc(OC)c(OC)cc2-4)O1	.	31.6µM	.	/	/	.
CCC(CC)COC(=O)C(C#N)c1nc2ccccc2nc1N1CCOCC1 (stereo not drawn)	.	3.2µM	.	.	.	.
Cn1c(=O)c(-c2ccc(Cl)cc2)nc2cnc(Oc3cccc(Cl)c3)nc21	.	?	.	.	.	.
COC(=O)C(C#N)c1nc2ccccc2nc1N1CCN(Cc2ccc3c(c2)OCO3)CC1 (stereo not drawn)	.	13µM	.	.	.	.
CCc1ccc2oc(-c3cc(N)cc(C)c3O)nc2c1	.	12.6µM	.	.	.	.
Cc1cc(Nc2ccccc2N2CCOCC2)n2ncnc2n1	.	20µM	.	.	.	.
Cn1c(=O)c(-c2cc(F)cc(F)c2)nc2cnc(Oc3cccc(Cl)c3)nc21	.	10µM	.	.	.	.
COc1cccc(C(=O)Nc2ccc(C)cc2)c1	.	.	.	.	.	.
O=C(NC1CCCC1)C(c1ccsc1)N(Cc1ccco1)C(=O)Cc1cccs1 (stereo not drawn)	.	15.8µM	.	.	.	.
O=c1cnc2cnc(Oc3ccccc3)nc2n1CCc1ccccc1	?	.	.	.	.	.
CC(=O)c1cc(C)oc1C	.	.	.	.	.	.
COc1ccc(N=c2oc3c(OC)cccc3cc2C(=O)NCc2ccco2)cc1OC	.	1.3µM	.	.	.	.
N#CCCN1CCN(C(=S)c2ccc(-c3cccc(Cl)c3)o2)CC1	.	4µM	.	.	.	?
O=C1NC(c2cccs2)Nc2sc3c(c21)CCCC3 (stereo not drawn)	.	2.5µM	?	.	.	?
SMILES	TsaE inh	Tau fil binding	Pol III holo inh	BRCT PPI red	BRCT PPI green	Hsp90 Hop PPI
Cn1c(=O)c2[nH]c(/N=N\N3CCN(CCO)CC3)nc2n(C)c1=O	.	.[11.4 µM]	.[11.4 µM]	.[15.4 µM]	.[15.4 µM]	.[11 µM]
Cc1ccc(-c2nc3ccccc3[nH]2)s1	.	12.6µM	.	.	.	.
C#CCCCO/N=C1/C[C@@H](O)[C@@H](O)[C@@H]2[C@@H]3C(=O)N(c4cccc(Oc5ccccc5)c4)C(=O)[C@H]3CC[C@H]12	/	/	/	.[15.4 µM]	.[15.4 µM]	/
COc1ccc(NCc2nnc(SCC(=O)Nc3cccc(C)c3)o2)cc1	.	16µM	.	.	.	.
CCc1c(C)sc(NC(=O)CC#N)c1C#N	.	13µM	.	.	.	.
O=C(C1CCN(S(=O)(=O)c2cccc3nsnc23)CC1)N1CC=C(c2ccccc2)CC1	.	20µM	.	.	.	.
